Compound activity as filed in PubChem BioAssay.
The list is not random: actives were taken first. Their share in the collection is about 12%.
PostGolgi yeast – growth inhibition of a yeast mutant, post-Golgi transport screen; post-Golgi transport phenotypic cell assay; inhibition, % at 10 µM; 98,000 tested, 0.9% active; AID 739;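 also: yeast cells grown in 1536-well plates; yeast grown about 18 h at 30C before absorbance read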
D1 mod – D1 dopamine receptor (human) allosteric modulation; B-score at 10 µM; HEK293 D1, CRE-luciferase, dopamine EC30 potentiation; actives deviate in either direction; 58,000 tested, 5.9% active;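 active = luminescence count or its row- and column-corrected plate score outside the 99.7% band of the plate's sample wells, on either side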
PLAP activator – activates human placental alkaline phosphatase | AID 696 | 96,000 tested, 1.2% active | purified PLAP enzyme, luminescent substrate read-out; hits give high values | activation fold at 20 µM; in the data active = activation fold above about 2
DAT uptake mod – human DAT dopamine uptake with cocaine, either direction | Q01959 | LLC-PK1 hDAT cells, [14C]-dopamine uptake with cocaine IC80; actives deviate in either direction | B-score at 10 µM | 110,000 tested, 1.3% active | AID 449768;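 active = Z score or B-score, a plate-position-corrected score, falls beyond the plate's 99.7% confidence bounds, in either direction; inactive = both scores lie inside the 99.7% bounds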
Target sequence (Q01959 whole entry, looked up): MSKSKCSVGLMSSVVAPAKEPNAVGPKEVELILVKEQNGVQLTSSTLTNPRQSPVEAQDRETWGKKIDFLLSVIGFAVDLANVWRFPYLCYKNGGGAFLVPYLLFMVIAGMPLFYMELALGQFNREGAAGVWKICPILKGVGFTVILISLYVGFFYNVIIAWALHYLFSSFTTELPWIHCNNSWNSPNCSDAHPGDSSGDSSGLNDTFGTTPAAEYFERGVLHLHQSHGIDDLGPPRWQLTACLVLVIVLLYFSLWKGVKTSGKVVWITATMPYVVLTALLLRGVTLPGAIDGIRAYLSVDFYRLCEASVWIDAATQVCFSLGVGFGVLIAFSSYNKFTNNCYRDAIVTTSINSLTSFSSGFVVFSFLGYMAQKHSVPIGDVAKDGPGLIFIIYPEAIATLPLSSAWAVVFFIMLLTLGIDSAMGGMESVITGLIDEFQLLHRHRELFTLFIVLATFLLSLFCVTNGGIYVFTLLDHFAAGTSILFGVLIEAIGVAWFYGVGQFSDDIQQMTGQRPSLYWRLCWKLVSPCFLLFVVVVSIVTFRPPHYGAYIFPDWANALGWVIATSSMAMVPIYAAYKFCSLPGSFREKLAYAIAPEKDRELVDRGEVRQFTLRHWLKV
Cav32 inh – inhibitors of human Cav3.2 T-type calcium channel; O95180; Cav3.2-expressing cells, Fluo-4 calcium fluorescence FDSS; hits give low values; B-score at 10 µM; 100,000 tested, 4% active; AID 449739;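 active = single-dose well whose peak fluorescence ratio is a statistical outlier from its plate by either plate-standardised score or position-corrected B-score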
PostGolgi ctrl – yeast control strain growth, post-Golgi counter-screen; efflux-deficient yeast background strain, growth absorbance A615, 16 h; AID 738; inhibition, % at 10 µM; 98,000 tested, 5% active
Numbers stand for hits; 0 = inactive; - = no result shown. Rule as the data show it, unless noted: active = inhibition above about 30%; inactive = the rest.

SMILES | PostGolgi yeast | D1 mod | PLAP activator | DAT uptake mod | Cav32 inh | PostGolgi ctrl
Cc1cccc(NC(=O)C2(c3ccc([N+](=O)[O-])cc3)CCCC2)c1 | 0 | - | 0 | 0 | -5.5 | 0
Cc1c(CCO)c(=O)n(-c2ccccc2)n1S(=O)(=O)c1ccc(Cl)cc1 | 0 | - | 0 | 0 | 0 | 0
COc1ccc(-c2ccc(S(=O)(=O)N3CCOCC3)cc2)cc1 | 0 | 0 | 0 | 0 | 0 | 0
CCOc1cccc(C(=O)Nc2ccc3oc(Cc4ccc(Cl)cc4)nc3c2)c1 | 0 | - | 0 | 0 | 0 | 0
CCn1c2ccccc2c2cc(NC(=O)c3cc(OC)c(OC)c(OC)c3)ccc21 | 0 | - | 0 | 0 | 0 | 0
CC(=O)c1ccc(NC(=O)C2CCCN2S(=O)(=O)c2cccc3cccnc23)cc1 (stereo not drawn) | 0 | 0 | 0 | 0 | 0 | 31
CC(Oc1ccc(Cl)cc1Cl)C(=O)NCCCN(C)C (stereo not drawn) | 0 | - | 0 | 0 | 0 | 0
Cc1cc(C)cc(Oc2nc(-c3ccccc3)cc(C)c2S(C)(=O)=O)c1 | 0 | - | 0 | 0 | 0 | 45
O=C(CSc1nnc(-c2ccc(OC(F)F)cc2)o1)NC(=O)NCc1ccco1 | 0 | 0 | 0 | 0 | 0 | 0
Cc1cc(C)n(-c2nncn2NC(=O)c2ccc(Cl)cc2O)n1 | 0 | 0 | 0 | 0 | 0 | 0
COc1cccc(-c2nnc(NC(=O)c3cccc(F)c3)o2)c1 | - | 0 | - | 0 | 0 | -
CS(=O)(=O)Nc1ccc(N2CCCCC2)c(Cl)c1 | 0 | 0 | 0 | 0 | 0 | 0
O=C(CSc1ncn(-c2ccccc2)n1)Nc1nc2ccccc2s1 | 0 | 0 | 0 | 0 | 0 | 0
Cc1ccc(-c2cc(C(=O)NCc3ccc4c(c3)OCO4)[nH]n2)c(O)c1C | 0 | 0 | 0 | 0 | 0 | 31
c1ccc(-c2nc(NCc3cccnc3)c3oc4ccccc4c3n2)cc1 | 0 | 0 | 0 | 0 | 0 | 55
COc1ccccc1NC(=O)Cn1nc(-c2ccc(Cl)cc2)c2ccccc2c1=O | 0 | - | 0 | 0 | -4.67 | 0
CNc1oc(Cc2cccc3ccccc23)nc1C#N | 0 | 0 | 0 | 0 | 0 | 0
COc1ccc2nc(SCC(=O)NC(C)(C)C)[nH]c2c1 | 0 | -2.1 | 0 | 0 | 0 | 0
CCOCCCNC(=O)c1c(C)c(C(=O)OCC)n(C)c1C | 0 | 0 | 0 | 0 | 0 | 0
CCn1cc(C(=O)Nc2nncs2)c(=O)c2cc(F)c(N3CCN(C(=O)c4ccco4)CC3)cc21 | - | 0 | - | - | - | -
CCCCC1(Cc2ccc([N+](=O)[O-])cc2)C(=O)N(c2ccccc2)N(c2ccccc2)C1=O | 0 | - | - | 0 | -4.8 | 0
CCO[C@@H]1OC(C(=O)NCc2nc3ccccc3[nH]2)=C[C@H](c2coc3ccccc3c2=O)[C@H]1CCCO | - | - | - | 0 | 0 | -
Cc1cccc(N2CCN(C(=O)Cn3nc(Cc4ccncc4)c4ccccc4c3=O)CC2)c1C | - | 0 | - | 0 | 0 | -
Cc1cc(C(=O)CSc2nc3ccc(Cl)cc3[nH]2)c(C)n1CC1CCCO1 (stereo not drawn) | 0 | - | 0 | 0 | 0 | 0
CCOC(=O)C1CCN(C(c2cccnc2)c2c(NC(=O)c3ccco3)sc(C)c2C)CC1 (stereo not drawn) | 0 | 0 | 0 | - | - | 0
SMILES | PostGolgi yeast | D1 mod | PLAP activator | DAT uptake mod | Cav32 inh | PostGolgi ctrl
CCO[C@@H]1OC(C(=O)N2CCN(C)CC2)=C[C@H](c2ccc(C(F)(F)F)cc2)[C@H]1CCCO | - | - | - | - | 0 | -
CCCn1c(SCC(=O)NC2CCCCC2C)n[nH]c1=O (stereo not drawn) | 0 | - | 0 | 0 | 0 | 0
CC(C)(C)c1ccc(OC(=O)c2ccc3nsnc3c2)cc1 | 0 | - | 0 | 0 | -3.5 | 0
COCCNC(=O)c1cc(-c2ccccc2)nn1CC1CC(c2cccnc2)=NO1 (stereo not drawn) | - | - | - | 0 | 0 | -
COCCn1c(SCC(=O)Nc2ccc(Cl)c(S(=O)(=O)N(C)C)c2)nc2ccccc21 | 0 | - | 0 | 0 | -6.2 | 0
CC(=O)c1ccc(N2CCN(c3ncc(C(F)(F)F)cc3Cl)CC2)cc1 | 0 | - | 0 | 0 | 0 | 0
Clc1c(CSc2nc3ccccc3o2)nc2sccn12 | 0 | 0 | 0 | 0 | 0 | 36
c1ccc(COc2ccc(Nc3ncnc4nc[nH]c34)cc2)cc1 | 0 | 0 | 2.3 | 0 | 0 | 69.9
O=c1[nH]nc(Cc2ccc(Cl)cc2)c2ccccc12 | - | - | - | 0 | 0 | -
CCc1nn2c(N3CCOCC3)cc(C)nc2c1-c1ccc(F)cc1 | 0 | 0 | 0 | 0 | 0 | 44.6
COc1c2c(nc3occc13)C(CCC(C)(C)O)(OC)C(O)CC2 (stereo not drawn) | 0 | 0 | 0 | 0 | 0 | 30
Cc1sc(NC(=O)c2ccco2)nc1-c1ccc2c(c1)CC(C)N2C(=O)C1CC1 (stereo not drawn) | 0 | -3.6 | 0 | 0 | 0 | 33
Cc1nc2ccccc2n2c(-c3ccccc3)c3c(=O)n(C)c(=O)n(C)c3c12 | 0 | - | 0 | 0 | 0 | 47
CC1Cc2ccccc2N1C(=O)c1cc2sccc2n1Cc1ccc(F)cc1 (stereo not drawn) | - | - | - | 0 | -5.6 | -
O=c1c2c3c(sc2nc2n1CCC2)CCC3 | 0 | 0 | 0 | 0 | 0 | 0
Cc1cc(C)c(S(=O)(=O)NCCn2c(C)cc3ccccc32)c(C)c1 | 0 | - | 0 | 0 | 0 | 43.9
CC(C)c1cc(CN2CCN(CCC#N)CC2)cc(C(C)C)c1O | 0 | 0 | 0 | 0 | 0 | 0
C/C(=N\N=C\c1ccccc1)c1nnn(-c2nonc2N)c1C | 0 | - | 0 | 0 | 0 | 0
COCCCNC(=S)NNC(=S)Nc1ccc(F)cc1F | 0 | - | 2.7 | 0 | 0 | 0
CC(C)C(=O)Nc1ccc(NC(=S)NC(=O)c2ccc([N+](=O)[O-])cc2)cc1 | 0 | - | 0 | 0 | 0 | 0
Cc1ccc(N(CC(=O)Nc2ccc(S(=O)(=O)N3CCOCC3)cc2)S(C)(=O)=O)cc1C | 0 | 0 | 0 | 0 | 0 | 0
COc1ccc(-c2[nH]ncc2-c2ccc(Cl)cc2)c(O)c1 | 0 | - | 2 | 0 | 0 | 49.1
O=S(=O)(c1ccc(Oc2ccc(Br)cc2)cc1)N1CCOCC1 | 0 | 0 | 0 | 0 | 0 | 63
Clc1ccc(-c2noc(CSc3nnc(-c4ccncc4)n3-c3ccccc3)n2)cc1 | 0 | - | 0 | 0 | -4.9 | 0
Cn1c(C(=O)NCCCN2CCN(c3ccccc3F)CC2)cc2c(=O)n(C)c3ccccc3c21 | 0 | -2.6 | 2.3 | 0 | 0 | 0
SMILES | PostGolgi yeast | D1 mod | PLAP activator | DAT uptake mod | Cav32 inh | PostGolgi ctrl
O=S(=O)(N/N=C/c1cn(Cc2ccccc2)c2ccccc12)c1ccccc1 | 0 | - | 0 | 0 | 0 | 0
Cc1ccccc1CN(c1ccc(C(=O)Nc2cccnc2)cc1)S(C)(=O)=O | 0 | - | 2.2 | 0 | 0 | 0
CCN(CC)C(=O)CSc1nc2ccccc2c(=O)n1OC(C)C | 0 | - | 0 | 0 | 0 | 0
CC1CCN(C(=O)C2CCN(CCCc3ccccc3)CC2)CC1 | 0 | 0 | 2.2 | 0 | -4.5 | 0
CCOC(=O)CCn1cc(F)c(=O)n(Cc2ccccc2)c1=O | 0 | 0 | 0 | 0 | 0 | 0
CC(C)(C)c1cc(S(=O)(=O)CCc2ccccn2)cc(C(C)(C)C)c1F | 0 | - | 0 | 0 | -4 | 0
COc1cccc(C(=O)CSc2nnnn2C2CCCCC2)c1 | 0 | - | 0 | 0 | 0 | 0
O=C(CN1CCN(Cc2ccccc2F)C1=O)NCc1ccco1 | 0 | - | 2 | 0 | 0 | 0
COc1ccc2sc(NC(=O)c3ccco3)nc2c1 | 0 | -5.7 | 0 | 0 | 0 | 0
c1ccc(-c2noc(CSc3nnnn3-c3ccccc3)n2)cc1 | 0 | 0 | 0 | 0 | -5 | 0
O=C1COc2ccc(C(=O)CSc3nnnn3-c3ccccc3)cc2N1 | 0 | - | 0 | 0 | 0 | 0
